Data taken from PubChem BioAssay (Tox21).
Several values for one entry are separate records, joined by “and”; a condition that tells them apart may be missing. Equal values may be shown once. Results filed as inconclusive are left out. Entries that show only a call come without a potency. Where a structure was tested more than once in an assay, its records may differ in their call. Activity calls are given as the source filed them. Unless noted, the call rests on the fitted dose curve.

Experiments:
[1] = Nuclear factor erythroid 2-related factor 2/antioxidant responsive element (Nrf2/ARE) small molecule agonists: qHTS cell viability counter screen in human keratinocytes (AID 1919968; active means well fitted curve in the direction sought with a large enough effect in the repeat runs; an effect the other way counts as inactive or inconclusive; further: nearly all actives have a fitted effect of over 55% in size; further: potency means the concentration at half of the fitted maximal effect)
Procedure, shortened: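 Stably transfected HaCaT (KeratinoSens), 1,500/well. Test agents in DMSO were applied for 23 h, 37 C/5% CO2. CellTiter-Fluor was incubated 1 h before the fluorescence read.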

[2] = Nuclear factor erythroid 2-related factor 2/antioxidant responsive element (Nrf2/ARE) small molecule agonists: luciferase reporter gene qHTS assay in human keratinocytes (AID 1919969); further: nearly all actives have a fitted effect of over 35% in size; further: potency means the concentration at half of the fitted maximal effect
[3] = target: Gonadotropin-releasing hormone receptor (Homo sapiens) (UniProt P30968); assay: Human gonadotropin-releasing hormone receptor (GnRHR) small molecule agonists, calcium flux assay in GnRHR-HEK293 cells (AID 1920063); further: nearly all actives have a fitted effect of over 35% in size; further: potency means the concentration at half of the fitted maximal effect
Procedure, shortened: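 Stable human GnRHR HEK293 line. 18 h plating, then calcium dye for 1 h at 37 C. Agonist-mode compound addition from DMSO stocks; fluorescence monitored 3 min.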

[4] = target: KiSS-1 receptor (Homo sapiens) (UniProt Q969F8); assay: Human kisspeptin (KISS1R) small molecule agonists, calcium flux assay in KISS1R-HEK293 cells (AID 1920064; active means well fitted curve in the direction sought with a large enough effect in the repeat runs; an effect the other way counts as inactive or inconclusive)
Procedure, shortened: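 After overnight (18 h) culture at 37 C/5% CO2, human KISS1R-HEK293 cells received calcium dye for 1 h, then test compound; emission at 540 nm (excitation 480 nm) was tracked for 3 min.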

[5] = G protein-coupled receptor (GPCR) small molecule agonists, calcium flux assay: HEK293 wild type cell line counter screen (AID 1920065)
Procedure, shortened: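 Following 18 h incubation at 37 C/5% CO2, plates got calcium dye for 1 h; compounds, ATP or DMSO were then pinned in and fluorescence followed kinetically (480/540 nm).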

[6] = p53 small molecule agonists, cell-based qHTS assay with human liver microsomes (AID 1963577)
Procedure, shortened: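 p53RE-bla reporter cells were pre-incubated 5 h at 37 C, then treated with compounds plus human liver microsomes (0.5 mg/mL final) and NADPH (0.5 mg/mL final) for 16 h at 37 C. Beta-lactamase activity was read by LiveBLAzer fluorescence after 2 h at room temperature.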

[7] = p53 small molecule agonists, cell-based qHTS assay with rat liver microsomes (AID 1963578)
Procedure, shortened: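 p53RE-bla cells were exposed to compounds together with rat liver microsomes (0.5 mg/mL final) and NADPH (0.5 mg/mL final) for 16 h at 37 C, then read by LiveBLAzer beta-lactamase fluorescence after 2 h at room temperature.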

[8] = p53 small molecule agonists, cell-based qHTS assay with human liver microsomes: qHTS cell viability counter screen (AID 1963579); further: nearly all actives have a fitted effect of over 45% in size; further: potency means the concentration at half of the fitted maximal effect
Procedure, shortened: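 p53RE-bla cells (4,000/well) were pre-incubated 5 h at 37 C, then given compounds in DMSO plus human liver microsomes (0.5 mg/mL final) and NADPH (0.5 mg/mL final) for 16 h at 37 C. Viability was read by CellTiter-Glo luminescence.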

[9] = p53 small molecule agonists, cell-based qHTS assay with rat liver microsomes: qHTS cell viability counter screen (AID 1963580); further: nearly all actives have a fitted effect of over 45% in size; further: potency means the concentration at half of the fitted maximal effect
Procedure, shortened: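 After the beta-lactamase ratio was read, CellTiter-Glo was added to the same wells and luminescence measured at 30 min; cells had been treated 16 h at 37 C with compounds, rat liver microsomes and NADPH (0.5 mg/mL final each).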

[10] = p53 small molecule agonists, cell-based qHTS assay: qHTS cell viability counter screen (AID 1963581); further: nearly all actives have a fitted effect of over 45% in size; further: potency means the concentration at half of the fitted maximal effect
Procedure, shortened: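 qHTS counter screen: 16 h compound exposure at 37 C of p53RE-bla HCT-116 cells (4,000 per well, seeded 5 h prior), cell viability by ATP luminescence.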

[11] = p53 small molecule agonists, cell-based qHTS assay (AID 1963582; active means well fitted activation curve with a large enough effect in the signal ratio in the repeat runs, not every such curve was filed as active; the % refers to the signal ratio)
Procedure, shortened: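 Measured: fluorescence from cleaved LiveBLAzer substrate. System: p53RE-bla cells, 16 h compound treatment at 37 C, 2 h substrate step at room temperature.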

[12] = target: 5-hydroxytryptamine receptor 2A (Homo sapiens) (UniProt P28223); assay: 5-hydroxytryptamine receptor 2A (HTR2A) small molecule antagonists, cell-based qHTS assay (AID 1963586); further: nearly all actives have a fitted effect of over 45% in size; further: potency means the concentration at half of the fitted maximal effect
Procedure, shortened: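 CHO cells stably expressing human HTR2A were plated for 18 h at 37 C, then loaded with calcium dye for 1 h. Compounds were preincubated 5 min at room temperature before DOI (4 nM solution) was added. Kinetic fluorescence was read for 3 min.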

[13] = target: 5-hydroxytryptamine receptor 2A (Homo sapiens) (UniProt P28223); assay: 5-hydroxytryptamine receptor 2A (HTR2A) small molecule agonists, cell-based qHTS assay (AID 1963587); further: nearly all actives have a fitted effect of over 30% in size; further: potency means the concentration at half of the fitted maximal effect
Procedure, shortened: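 CHO cells stably expressing human HTR2A, plated 18 h, loaded with calcium dye 1 h at 37 C. Agonist mode: compounds added and intracellular calcium fluorescence recorded kinetically for 2 min at 1 sec intervals.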

[14] = target: Muscarinic acetylcholine receptor M1 (Homo sapiens) (UniProt P11229); assay: Cholinergic receptor muscarinic 1 (CHRM1) small molecule antagonists, cell-based qHTS assay (AID 1963588); further: nearly all actives have a fitted effect of over 40% in size; further: potency means the concentration at half of the fitted maximal effect
Procedure, shortened: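 Compounds were tested at 15 concentrations in three independent runs. Dye-loaded CHRM1-CHO cells were exposed 5 min at room temperature before stimulation by acetylcholine added at 50nM. Intracellular calcium was read kinetically on FDSS for 3 min.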

[15] = target: Muscarinic acetylcholine receptor M1 (Homo sapiens) (UniProt P11229); assay: Cholinergic receptor muscarinic 1 (CHRM1) small molecule agonists, cell-based qHTS assay (AID 1963589); further: nearly all actives have a fitted effect of over 35% in size
Procedure, shortened: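 Kinetic fluorescence (1 s intervals) of calcium-sensitive dye in human M1 CHO cells after compound addition; cells pre-incubated 18 h at 37 C/5% CO2 and dye-loaded 1 h.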

[16] = cAMP Responsive Elements (CRE) small molecule antagonists, cell-based qHTS assay (AID 1963591; active means well fitted inhibition curve with a large enough effect in the signal ratio in the repeat runs, not every such curve was filed as active; the % refers to the signal ratio)
Procedure, shortened: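 Reporter line CRE-bla HEK 293T in dialyzed-FBS DMEM; cells preincubated 18 h, treated 3 h with compound plus NKH477 (0.25 uM final); LiveBLAzer FRET, 2 h RT.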

[17] = target: Beta-2 adrenergic receptor (Homo sapiens) (UniProt P07550); assay: Adrenergic beta2 receptor (ADRB2) small molecule antagonists, cell-based qHTS assay (AID 1963592); further: nearly all actives have a fitted effect of over 50% in size; further: potency means the concentration at half of the fitted maximal effect
Procedure, shortened: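 Assay format: CHO-ADRB2 cells, 18-20hr seeding at 37C/5% CO2, then compound plus 1nM isoproterenol agonist mix for 0.5hr RT. Homogeneous time-resolved fluorescence cAMP detection after 1hr, expressed as 665/615 nm ratio.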

[18] = target: D(2) dopamine receptor (Homo sapiens) (UniProt P14416); assay: Dopamine D2 receptor (DRD2) small molecule antagonists, cell-based qHTS assay (AID 1963595; active means well fitted inhibition curve with a large enough effect in the signal ratio in the repeat runs, with a control signal flat; the % refers to the signal ratio; further: potency means the concentration at half of the fitted maximal effect)
Procedure, shortened: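 HEK293 cells stably expressing DRD2, preincubated with 0.1 mM Ro20-1724 and compounds 10 min, were stimulated with 200 nM NKH477 plus 12 nM quinpirole for 30 min at room temperature; cAMP measured by HTRF (665/620 nm).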

[19] = target: D(2) dopamine receptor (Homo sapiens) (UniProt P14416); assay: Dopamine D2 receptor (DRD2) small molecule agonists, cell-based qHTS assay (AID 1963594); further: nearly all actives have a fitted effect of over 35% in size
Procedure, shortened: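 HEK293 cells stably expressing human DRD2, pre-treated with PDE inhibitor Ro20-1724 (0.1 mM final) and compound 10 min at room temperature, then stimulated with NKH477 (200nM […]) for 30 min. cAMP read by HTRF (665/620 nm).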

[20] = cAMP Responsive Elements (CRE) small molecule agonists, cell-based qHTS assay (AID 1963590)
Procedure, shortened: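 Test agents in DMSO were incubated 3 h at 37 C/5% CO2 with CRE-bla HEK 293T cells seeded 18 h earlier; LiveBLAzer B/G FRET substrate was added and read after 2 h at room temperature.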

Sequence of Beta-2 adrenergic receptor (Homo sapiens) (P07550 whole entry, looked up): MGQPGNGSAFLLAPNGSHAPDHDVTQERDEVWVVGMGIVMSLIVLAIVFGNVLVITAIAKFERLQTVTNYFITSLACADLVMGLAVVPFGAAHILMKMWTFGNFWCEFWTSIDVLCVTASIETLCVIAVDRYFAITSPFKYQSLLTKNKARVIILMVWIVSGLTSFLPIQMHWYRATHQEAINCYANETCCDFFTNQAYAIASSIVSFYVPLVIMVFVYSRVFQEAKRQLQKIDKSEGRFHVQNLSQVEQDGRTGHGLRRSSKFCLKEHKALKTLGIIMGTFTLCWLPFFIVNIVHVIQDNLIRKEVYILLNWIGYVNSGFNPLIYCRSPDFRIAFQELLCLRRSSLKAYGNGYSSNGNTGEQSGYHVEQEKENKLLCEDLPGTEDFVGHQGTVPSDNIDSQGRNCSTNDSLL
Sequence of 5-hydroxytryptamine receptor 2A (Homo sapiens) (P28223 whole entry, looked up): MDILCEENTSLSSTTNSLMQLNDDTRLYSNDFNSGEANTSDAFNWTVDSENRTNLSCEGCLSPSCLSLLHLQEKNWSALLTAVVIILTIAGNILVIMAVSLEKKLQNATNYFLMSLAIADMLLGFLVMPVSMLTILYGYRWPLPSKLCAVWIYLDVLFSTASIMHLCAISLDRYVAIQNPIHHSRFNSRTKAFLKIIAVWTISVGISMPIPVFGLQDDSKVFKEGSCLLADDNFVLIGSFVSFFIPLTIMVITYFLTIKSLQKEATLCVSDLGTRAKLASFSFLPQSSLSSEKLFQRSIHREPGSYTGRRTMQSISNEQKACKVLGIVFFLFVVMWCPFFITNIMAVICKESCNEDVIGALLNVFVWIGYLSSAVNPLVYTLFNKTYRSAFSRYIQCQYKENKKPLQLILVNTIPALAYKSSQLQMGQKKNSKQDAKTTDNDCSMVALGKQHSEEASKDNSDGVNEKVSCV
Sequence of KiSS-1 receptor (Homo sapiens) (Q969F8 whole entry, looked up): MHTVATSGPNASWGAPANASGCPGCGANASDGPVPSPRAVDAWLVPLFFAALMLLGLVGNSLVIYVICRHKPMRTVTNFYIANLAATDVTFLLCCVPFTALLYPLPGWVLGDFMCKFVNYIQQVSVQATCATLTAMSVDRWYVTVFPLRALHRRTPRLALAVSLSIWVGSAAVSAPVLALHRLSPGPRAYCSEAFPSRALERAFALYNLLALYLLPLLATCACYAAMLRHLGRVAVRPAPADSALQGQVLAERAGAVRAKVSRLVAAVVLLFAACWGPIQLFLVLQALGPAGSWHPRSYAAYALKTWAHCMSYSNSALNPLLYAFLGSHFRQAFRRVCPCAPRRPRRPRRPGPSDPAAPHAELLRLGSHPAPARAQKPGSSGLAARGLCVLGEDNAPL
Sequence of Gonadotropin-releasing hormone receptor (Homo sapiens) (P30968 whole entry, looked up): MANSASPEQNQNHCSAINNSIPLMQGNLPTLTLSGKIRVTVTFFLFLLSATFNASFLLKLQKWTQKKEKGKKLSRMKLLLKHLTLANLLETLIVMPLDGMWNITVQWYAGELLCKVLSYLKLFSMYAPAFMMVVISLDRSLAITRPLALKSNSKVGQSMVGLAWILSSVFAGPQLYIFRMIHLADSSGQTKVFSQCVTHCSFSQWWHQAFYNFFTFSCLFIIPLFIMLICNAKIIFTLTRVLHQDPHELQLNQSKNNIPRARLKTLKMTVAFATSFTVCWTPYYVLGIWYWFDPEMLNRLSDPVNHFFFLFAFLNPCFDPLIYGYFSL
Sequence of Muscarinic acetylcholine receptor M1 (Homo sapiens) (P11229 whole entry, looked up): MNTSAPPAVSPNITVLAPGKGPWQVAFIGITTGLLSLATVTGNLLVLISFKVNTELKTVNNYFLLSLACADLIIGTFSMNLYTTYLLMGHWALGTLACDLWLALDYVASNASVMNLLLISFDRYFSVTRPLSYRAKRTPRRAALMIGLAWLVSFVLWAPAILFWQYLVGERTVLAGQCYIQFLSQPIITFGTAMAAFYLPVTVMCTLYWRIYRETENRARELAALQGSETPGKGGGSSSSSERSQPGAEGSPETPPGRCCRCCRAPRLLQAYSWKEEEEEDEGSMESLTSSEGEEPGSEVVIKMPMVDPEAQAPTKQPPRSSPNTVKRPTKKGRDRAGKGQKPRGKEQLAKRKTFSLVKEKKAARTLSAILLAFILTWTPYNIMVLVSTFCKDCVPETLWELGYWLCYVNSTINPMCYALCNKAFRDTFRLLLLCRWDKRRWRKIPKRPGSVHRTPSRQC
Sequence of D(2) dopamine receptor (Homo sapiens) (P14416 whole entry, looked up): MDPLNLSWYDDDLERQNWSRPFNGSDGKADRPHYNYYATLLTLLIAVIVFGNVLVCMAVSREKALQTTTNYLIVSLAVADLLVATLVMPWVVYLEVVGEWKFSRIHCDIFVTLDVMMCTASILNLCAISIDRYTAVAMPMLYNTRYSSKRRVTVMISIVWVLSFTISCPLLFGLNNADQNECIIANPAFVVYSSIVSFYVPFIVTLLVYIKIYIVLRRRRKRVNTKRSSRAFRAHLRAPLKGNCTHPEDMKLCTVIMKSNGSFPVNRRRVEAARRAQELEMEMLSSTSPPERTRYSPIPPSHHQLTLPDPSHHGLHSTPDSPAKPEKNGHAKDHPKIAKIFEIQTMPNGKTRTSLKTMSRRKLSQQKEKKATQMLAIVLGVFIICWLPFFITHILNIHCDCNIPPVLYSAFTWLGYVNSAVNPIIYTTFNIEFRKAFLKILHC

| SMILES | Potency [1] | Potency [2] | Potency [3] | Potency [4] | Potency [5] | Potency [6] | Potency [7] | Potency [8] | Potency [9] | Potency [10] | Potency [11] | Potency [12] | Potency [13] | Potency [14] | Potency [15] | Potency [16] | Potency [17] | Potency [18] | Potency [19] | Potency [20] |
| --- | --- | --- | --- | --- | --- | --- | --- | --- | --- | --- | --- | --- | --- | --- | --- | --- | --- | --- | --- | --- |
| CCCBr | inactive | inactive | inactive | inactive | inactive | inactive | inactive | inactive | inactive | inactive | inactive | inactive | inactive | inactive | inactive | inactive | inactive | inactive |  |  |
| Cc1ccc2c(c1N)C(=O)c1ccccc1C2=O | inactive | 60.4 µM (active) and 1.93 µM (active) | inactive | inactive | inactive | inactive | inactive | inactive | inactive | inactive | inactive | inactive | inactive | inactive | inactive | inactive | inactive | inactive | inactive |  |
| CCC/C=N/O | inactive | inactive | inactive | inactive | inactive | inactive | inactive | inactive | inactive | inactive | inactive | inactive | inactive | inactive | inactive |  | inactive | inactive | inactive | inactive |
| Nc1ccccc1C(=O)O | inactive | inactive | inactive | inactive | inactive | inactive | inactive | inactive | inactive | inactive | inactive | inactive | inactive | inactive | inactive |  | inactive | inactive | inactive | inactive |
| OC(c1ccc(Cl)cc1)(c1cncnc1)c1ccccc1Cl (stereo unspecified) | inactive | 24.8 µM (active) and inactive | inactive | inactive | inactive | inactive | inactive | inactive | inactive | inactive | inactive | inactive | inactive | inactive | inactive |  | 69.8 µM (active) | inactive | inactive | inactive |
| COCC(=O)N(c1c(C)cccc1C)C(C)C(=O)OC (stereo unspecified) | inactive | inactive | inactive | inactive | inactive | inactive | inactive | inactive | inactive | inactive | inactive | inactive | inactive | inactive | inactive | inactive |  | inactive | inactive | inactive |
| O=C(O)C(F)(F)C(F)(F)C(F)(F)C(F)(F)C(F)(F)C(F)(F)C(F)(F)F | inactive | inactive | inactive | inactive | inactive | inactive | inactive | inactive | inactive | inactive | inactive | inactive | inactive | inactive | inactive |  | inactive | inactive | inactive | inactive |
| N#CCc1ccccc1 | inactive | inactive | inactive | inactive | inactive | inactive | inactive | inactive | inactive | inactive | inactive | inactive | inactive | inactive | inactive |  | inactive | inactive |  | inactive |
| O=[N+]([O-])CCO | inactive | inactive | inactive | inactive | inactive | inactive | inactive | inactive | inactive | inactive | inactive | inactive | inactive | inactive | inactive | inactive | inactive | inactive |  |  |
| O=C(Cl)/C=C/C(=O)Cl | inactive | inactive | inactive | inactive | inactive | inactive | inactive | inactive | inactive | inactive | inactive | inactive | inactive | 1.1 nM (active) | inactive | inactive | inactive |  | inactive |  |
| OC(O)C(Cl)(Cl)Cl | inactive | inactive | inactive | inactive | inactive | inactive | inactive | inactive | inactive | inactive | inactive | inactive | inactive | inactive | inactive |  | inactive | inactive | inactive | inactive |
| Nc1ccc([N+](=O)[O-])cc1N | 13.7 µM (active) | 34.4 µM (active) | inactive | inactive | inactive | inactive | inactive | inactive | inactive | inactive | inactive | inactive | inactive | inactive | inactive |  |  | inactive | inactive | inactive |
| NC(=S)c1c(Cl)cccc1Cl | inactive | inactive | inactive | inactive | inactive | inactive | inactive | inactive | inactive | inactive | inactive | inactive | inactive | inactive | inactive | inactive | inactive | inactive |  | inactive |
| CCCCCCCCCCCC[N+](C)(C)CCOc1ccccc1 | 27.3 µM (active) | inactive | 38.9 µM (active) and 16.9 µM (active) | inactive | inactive | inactive | inactive | 45.8 µM (active) and inactive | 45.8 µM (active) and inactive | 45.8 µM (active) and inactive | inactive | 133 nM (active) and 46 nM (active) | 43.7 µM (active) | 748 nM (active) and inactive | inactive | inactive | inactive | 48.6 µM (active) | inactive |  |
| C=CCN=C=S | inactive | inactive | inactive | inactive | inactive | inactive | inactive | inactive | inactive | inactive | inactive | inactive | inactive | inactive | inactive | inactive |  | inactive |  |  |
| O=[N+]([O-])c1c(Cl)c(Cl)c(Cl)c(Cl)c1Cl | inactive | 27.2 µM (active) and 54.5 µM (active) | inactive | inactive | inactive | inactive | inactive | inactive | inactive | inactive | inactive | inactive | inactive | inactive | inactive | inactive | inactive | inactive |  |  |
